PubChem BioAssay (Tox21)
Inconclusive results are not listed. Entries that show only a call come without a potency. The source made the active and inactive calls. Calls follow the shape of the dose curve; as a rule, active = well fitted cell-killing curve with a large enough effect in the repeat runs; inconclusive = weak or mixed curves, or effect the other way; inactive = flat fitted curve, though single readings scatter.

Experiments:
[1] = cAMP Responsive Elements (CRE) small molecule antagonists, cell-based qHTS assay: qHTS cell viability counter screen (AID 2060913); also: nearly all actives have a fitted effect of over 40% in size
Outline: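 HEK293T CRE-bla, 2,000 cells/well, 18 h preincubation; cpd in DMSO + NKH477 0.25 uM final, 3 h 37 C/5% CO2; LiveBLAzer 2 h RT, then CellTiter-Glo 30 min RT, luminescence.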

[2] = cAMP Responsive Elements (CRE) small molecule agonists, cell-based qHTS assay: qHTS cell viability counter screen (AID 2060914); also: nearly all actives have a fitted effect of over 50% in size
Outline: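 In the same wells as the reporter read, viability of CRE-bla HEK 293T cells was quantified by CellTiter-Glo luminescence after a 3 h compound exposure.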
Potency is read from the fitted curve at half-maximal effect.

SMILES	Potency [1]	Potency [2]	viability change, negative = cytotoxic [1]	activity change, negative = cytotoxicity [2]
Brc1c2ccccc2cc2ccccc12	inactive	inactive		
O=Cc1ccc(F)c(Br)c1	inactive	inactive		
CC(=O)[C@@]1(O)CC[C@H]2[C@@H]3CCC4=CC(=O)CC[C@]4(C)[C@H]3CC[C@@]21C	inactive	inactive		
CC(CCO)CC(C)(C)C (stereo not given)	inactive	inactive		
CN(C)C(=O)Oc1cccc([N+](C)(C)C)c1	inactive	inactive		
O=C=NC1CCC(CC2CCC(N=C=O)CC2)CC1 (stereo not given)	inactive	inactive		
CCCCCCCCCCCCCCCCCCOCCO			-9.04% [at 18.9 µM] (inactive)	-6.34% [at 18.9 µM] (inactive)
C=C(C)C(=O)OCCCCCCCC(C)C	inactive	inactive		
O=[N+]([O-])c1cccc(C(F)(F)F)c1	inactive	inactive		
CN(C)c1cc(NC(=O)CNC(C)(C)C)c(O)c2c1C[C@H]1C[C@H]3[C@H](N(C)C)C(=O)C(C(N)=O)=C(O)[C@@]3(O)C(=O)C1=C2O	inactive	inactive		
Cc1c(Nc2ncccc2C(=O)O)cccc1C(F)(F)F	inactive	inactive		
NS(=O)(=O)c1cc(C(=O)O)cc(N2CCCC2)c1Oc1ccccc1	inactive	inactive		
NS(=O)(=O)c1ccc(C(=O)O)cc1	inactive	inactive		
CCCCCOc1ccc(C2SC(=O)NC2=O)cc1OCC (stereo not given)	inactive	inactive		
COCCc1ccc(OCC2CO2)cc1 (stereo not given)	inactive	inactive		
Cc1ccc(S(=O)(=O)O)cc1	inactive	inactive		
FC(F)(F)C(Cl)(Cl)Cl	inactive	inactive		
C[n+]1cc2c3c(ccc2c2ccc4cc5c(cc4c21)OCO5)OCO3	3.66 µM (active)	3.26 µM (active)		
CC(=O)Nc1ncc([N+](=O)[O-])s1	inactive	inactive		
COc1ccc(COC=O)cc1	inactive	inactive		
C[C@](N)(Cc1ccc(O)c(O)c1)C(=O)O	inactive	inactive		
C[C@@H]1O[C@@H](O[C@@H]2[C@@H](O)[C@H](OCCc3ccc(O)c(O)c3)O[C@H](CO[C@@H]3O[C@H](CO)[C@@H](O)[C@H](O)[C@H]3O)[C@H]2OC(=O)/C=C/c2ccc(O)c(O)c2)[C@H](O)[C@H](O)[C@H]1O	inactive	inactive		
CCC(C)[O-].CCC(C)[O-].CCOC(=O)/C=C(/C)[O-].[Al+3]	inactive	inactive		
CN1CCC(N(Cc2cccs2)c2ccccc2)CC1	inactive	inactive		
CCCCC/C=C/C=C/C=O	inactive	inactive		
C=C(C)C1CCC(C)(O)CC1 (stereo not given)	inactive	inactive		
COc1ccc(OC)cc1	inactive	inactive		

SMILES	Potency [1]	Potency [2]	viability change, negative = cytotoxic [1]	activity change, negative = cytotoxicity [2]
CNS(=O)(=O)CCc1ccc2[nH]cc(C3CCN(C)CC3)c2c1	inactive	inactive		
CCOC(=O)CC(CC(=O)OCC)(OC(C)=O)C(=O)OCC	inactive	inactive		
CC(O)C(C)O (stereo not given)	inactive	inactive		
CCC(CC)C(C)CCOC(C)=O (stereo not given)	inactive	inactive		
CCNC(=O)C(C)OC(=O)Nc1ccccc1 (stereo not given)	inactive	inactive		
CCOc1cc(OCC)c(C(=O)CCC(=O)O)cc1OCC	inactive	inactive		
Cc1cc(C)n(CO)n1	inactive	inactive		
COc1c(Cl)c(Cl)c(Cl)c(Cl)c1Cl	inactive	inactive		
CC1CCC(=O)C1=O (stereo not given)	inactive	inactive		
CC(C)(C)c1cc(CCC(=O)NN)cc(C(C)(C)C)c1O	inactive	inactive		
C=CC(=O)OCCCCCCCC(C)C	inactive	inactive		
CC1=C(O)C(=O)CO1	inactive	inactive		
CCCC(=O)OC[C@@H](OC(=O)CCC)[C@@H](OC(=O)CCC)[C@H](Cn1c2nc(=O)[nH]c(=O)c-2nc2cc(C)c(C)cc21)OC(=O)CCC	inactive	inactive		
Cc1cccc(OCCOc2cccc(C)c2)c1	inactive	inactive		
CC1(C)S[C@@H]2[C@H](NC(=O)COc3ccccc3)C(=O)N2[C@H]1C(=O)O	inactive	inactive		
NCCNC(=O)c1ccc(Cl)cn1	inactive	inactive		
O=C(c1ccc(O)cc1)c1ccc(O)cc1	inactive	inactive		
CC(C)(C)c1nnc(NS(=O)(=O)c2ccccc2)s1	inactive	inactive		
CC(=O)N1CCN(c2ccc(O)cc2)CC1	inactive	inactive		
COP(=O)(O)OP(=O)(O)OC	inactive	inactive		
CCCCCCOc1ccc(O)cc1	inactive	inactive		
CCCCNC(=O)NS(=O)(=O)c1ccc(C)cc1	inactive	inactive		
CCOc1ccc(NC(=O)CC(C)O)cc1 (stereo not given)	inactive	inactive		
C/C(Cl)=C/CCl	inactive	inactive		
Cc1c(N)cccc1[N+](=O)[O-]	inactive	inactive		
CCCCC(CC)C(=O)O (stereo not given)	inactive	inactive		
O=[N+]([O-])c1ccc(/C=C/c2ccc([N+](=O)[O-])cc2S(=O)(=O)O)c(S(=O)(=O)O)c1	inactive	inactive		

SMILES	Potency [1]	Potency [2]	viability change, negative = cytotoxic [1]	activity change, negative = cytotoxicity [2]
O=C(O)Cc1ccc(Cl)cc1Cl	inactive	inactive		
O=C1c2cccc(O)c2C(=O)c2c(O)cccc21	inactive	inactive		
Cn1ccc2cc3c(cc21)CCN3C(=O)Nc1cccnc1			-0.701% [at 18.9 µM] (inactive)	3% [at 18.9 µM] (inactive)
Oc1cccc2cc3cccc(O)c3c(O)c12	inactive	inactive		
C/C=C(\C)C(=O)OCC/C=C\CC	inactive	inactive		
COc1cc(OC)c(C(=O)CCCN2CCCC2)c(OC)c1	inactive	inactive		
COC(=O)/C=C\C(=O)O	inactive	inactive		
COc1ccc2sc(C(=O)Nc3nnn[nH]3)c(OC(C)C)c2c1	inactive	inactive		
c1cc(-c2ccncc2)ccn1	inactive	inactive		
CC(O)C(CO)C(C)O (stereo not given)	inactive	inactive		
CN[C@H]1CC[C@@H](c2ccc(Cl)c(Cl)c2)c2ccc(S(N)(=O)=O)cc21	inactive	inactive		
Nc1c(S(=O)(=O)O)cc(Br)c2c1C(=O)c1ccccc1C2=O	inactive	inactive		
CCOC(=O)c1c(N)sc2c1CCN(Cc1ccccc1)C2	inactive	inactive		
Clc1ccc(Cl)c(Cl)c1Cl	inactive	inactive		
CCc1cccc(C)c1	inactive	inactive		
CCOC(=O)CCCCCCCCC(=O)OCC	inactive	inactive		
CCCCc1ccc(Cl)cc1	inactive	inactive		
O=c1c(O)c(-c2ccc(O)cc2O)oc2cc(O)cc(O)c12	inactive	inactive		
CC[C@]1(O)C[C@H]2CN(CCc3c([nH]c4ccccc34)[C@@](C(=O)OC)(c3cc4c(cc3OC)N(C=O)[C@H]3[C@@](O)(C(=O)OC)[C@H](OC(C)=O)[C@]5(CC)C=CCN6CC[C@]43[C@@H]65)C2)C1	inactive	inactive		
CC#N	inactive	inactive		
COc1ccc2nc(SCc3ncc(C)c(OC)c3C)[nH]c2c1	inactive	inactive		
CN(C)C(=O)C(CCN1CCC(O)(c2ccc(Cl)cc2)CC1)(c1ccccc1)c1ccccc1	inactive	inactive		
CCCCCC(CC)OC(=O)CCCOc1ccc(Cl)cc1Cl (stereo not given)	inactive	inactive		
CCCCCCC(CCCCCCCCCCC(=O)OCC(COC(C)=O)OC(C)=O)OC(C)=O (stereo not given)	inactive	inactive		
COc1ccccc1N1CCN(CC(O)COc2cc(OC)c(OC)c(OC)c2)CC1 (stereo not given)	inactive	inactive		
CCCCCCCCCCCCCC=O			-4.53% [at 8.39 µM] (inactive)	15.9% [at 8.39 µM] (inactive)
Cc1ncc(CSSCc2cnc(C)c(O)c2CO)c(CO)c1O	inactive	inactive		

SMILES	Potency [1]	Potency [2]	viability change, negative = cytotoxic [1]	activity change, negative = cytotoxicity [2]
NCCNCCO	inactive	inactive		
Clc1ccccn1	inactive	inactive		
NC(=O)OCC(COC(N)=O)c1ccccc1	inactive	inactive		
O=c1[nH]c(=O)c2[nH]c(=O)[nH]c2[nH]1			-5.49% [at 8.39 µM] (inactive)	8.03% [at 8.39 µM] (inactive)
Cc1ccc(NC(N)=O)cc1	inactive	inactive		
OC[C@H]1O[C@@H]2O[C@H]3[C@H](O)[C@@H](O)[C@@H](O[C@H]4[C@H](O)[C@@H](O)[C@@H](O[C@H]5[C@H](O)[C@@H](O)[C@@H](O[C@H]6[C@H](O)[C@@H](O)[C@@H](O[C@H]7[C@H](O)[C@@H](O)[C@@H](O[C@H]8[C@H](O)[C@@H](O)[C@@H](O[C@H]9[C@H](O)[C@@H](O)[C@@H](O[C@H]1[C@H](O)[C@H]2O)O[C@@H]9CO)O[C@@H]8CO)O[C@@H]7CO)O[C@@H]6CO)O[C@@H]5CO)O[C@@H]4CO)O[C@@H]3CO	inactive	inactive		
N#CCCN(CCO)CCO	inactive	inactive		
O=S(=O)(O)c1ccc2ccccc2c1	inactive	inactive		
Cc1nc(C)c(C)nc1C	inactive	inactive		
O=C1C(c2[nH]c3ccccc3c2O)=Nc2ccccc21	inactive	inactive		
CC(C)=CC(C)(C)C	inactive	inactive		
O=Cc1ccc(O)c(O)c1O	inactive	inactive		
CC[C@@H](CO)NCCN[C@@H](CC)CO	inactive	inactive		
Cc1ccccc1Cl	inactive	inactive		
CCCCCCCCOCCCN	inactive	inactive		
CC1(C)O[C@@H]2C[C@H]3[C@@H]4CCC5=CC(=O)C=C[C@]5(C)[C@@]4(F)[C@@H](O)C[C@]3(C)[C@]2(C(=O)CO)O1	inactive	inactive		
ClC1=C(Cl)C1(Cl)Cl	inactive	inactive		
Nc1ncn([C@H]2C[C@H](O)[C@@H](CO)O2)c(=O)n1	inactive	inactive		
CN(CCOc1ccc(CC2SC(=O)NC2=O)cc1)c1ccccn1 (stereo not given)	inactive	inactive		
CCOCC(C)O (stereo not given)	inactive	inactive		
NCCCNCCSP(=O)(O)O			-1.42% [at 8.39 µM] (inactive)	3.53% [at 8.39 µM] (inactive)
CCCCCCCCCCCCCCCC(=O)OC(C)C	inactive	inactive		
CCOc1cc(OCC)c(C(C)=O)cc1OCC	inactive	inactive		
OCCCc1ccccc1	inactive	inactive		
